Screening data from PubChem.
D1 antagonist: Antagonist of Human D 1 Dopamine Receptor: qHTS; D(1A) dopamine receptor (Homo sapiens), P21728; activity change, negative = inhibition, % at 10 µM; HEK293 TREx D1 cells, calcium flux, dopamine EC80; hits give low values; AID 504652, 2011; 3.2% of 360,000 active; in the data active means activity change below about -30%; further: on the % scale 0 is the no-effect control and ±100 the full control effect
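Tetracycline-induced HEK293 Trex D1 cells, force-coupled to calcium, dye-loaded; compounds added and read 180 s, then EC80 dopamine added and calcium flux tracked kinetically another 180 s.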
D1 potentiator: Potentiators of Human D1 Dopamine Receptor: qHTS. D(1A) dopamine receptor (Homo sapiens), P21728. HEK293 TREx D1 cells, calcium flux, dopamine EC20 potentiation. potentiation, % at 10 µM. 0.036% of 360,000 active. AID 504651, 2011; in the data active means potentiation above about 30%; further: 0% is about no effect
D1 agonist: Allosteric Agonists of the Human D1 Dopamine Receptor: qHTS | D(1A) dopamine receptor (Homo sapiens), P21728 | HEK293 T-REx D1 cells, calcium flux, agonist mode | activation, % at 2 µM | 1% of 360,000 active | AID 504660, 2011; in the data active means activation above about 30%; further: 0% is about no effect
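Agonism was scored from calcium flux recorded over 180 s (1 read/s) after pintool compound addition, following a 10-cycle baseline. Cells were inducible force-coupled HEK293 TREx D1, plated overnight at 30 C and loaded with no-wash calcium dye.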
D3 antag: qHTS of D3 Dopamine Receptor Antagonist: qHTS; D3R cells, DiscoveRx beta-arrestin luminescence, antagonist mode; hits give low values; max response, negative = inhibition, %; D(3) dopamine receptor (Homo sapiens), P35462; 2.5% of 360,000 active; AID 652054, 2013; in the data active means max response below about -50%; further: on the % scale 0 is the no-effect control and ±100 the full control effect
Target sequence (P35462 whole entry, looked up): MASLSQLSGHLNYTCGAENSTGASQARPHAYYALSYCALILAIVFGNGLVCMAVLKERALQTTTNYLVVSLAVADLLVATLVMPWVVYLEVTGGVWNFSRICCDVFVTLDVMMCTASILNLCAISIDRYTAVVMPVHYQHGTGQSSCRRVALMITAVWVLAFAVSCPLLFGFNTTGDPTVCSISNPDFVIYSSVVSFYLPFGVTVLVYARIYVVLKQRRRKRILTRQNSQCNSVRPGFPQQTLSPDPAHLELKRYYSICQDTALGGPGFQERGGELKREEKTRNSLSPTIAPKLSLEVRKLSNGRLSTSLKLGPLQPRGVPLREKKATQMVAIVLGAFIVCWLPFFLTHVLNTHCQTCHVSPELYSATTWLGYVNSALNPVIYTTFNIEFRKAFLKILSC
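Cells plated overnight at 1500 cells/well, then exposed to library compounds with dopamine controls for 90 minutes at 37 degrees C. DiscoveRx reagent added for 30–60 minutes at room temperature; luminescence read, quantitative HTS format.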
DRD3 agonist: qHTS of D3 Dopamine Receptor Agonist: qHTS; D(3) dopamine receptor (Homo sapiens), P35462; D3R DiscoveRx beta-arrestin cells, luminescence, 90 min; max activation, %; 0.58% of 410,000 active; in the data active means max activation above about 30%; further: 0% is about no effect
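Agonist mode: compounds and dopamine controls were applied to plated cells for 90 min at 37 degrees C after an overnight attachment at 1500 cells/well. Luminescent read-out followed 30 - 60 minutes at room temperature with DiscoveRx detection reagent.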
Starred values were filed as active, the others as inactive; x = not tested or not shown; ! = repeats disagree. The list is not random: actives were taken first. Their share in the collection is about 6%.

SMILES | D1 antagonist | D1 potentiator | D1 agonist | D3 antag | DRD3 agonist
O=C(/C=C/c1ccco1)NC(=S)NNC(=O)c1ccco1 | 2 | -2 | -1 | -84* | 15
Cc1nc2ccc(S(=O)(=O)NC(C(=O)Nc3nc4ccc(Cl)cc4s3)C(C)C)cc2s1 (stereo not drawn) | -41* | x | 2 | -23 | -1
O=C(O)c1ccc(S(=O)(=O)N2CCC(n3nnc4cc(C(F)(F)F)ccc43)CC2)cc1 | -26 | -5 | 2 | -11 | 11
O=C(Cn1c(=O)oc2cc(S(=O)(=O)N3CCCCC3)ccc21)NCc1ccc(F)cc1 | -37* | -4 | 41* | x | -2
CCC(=NCc1ccccc1)c1c(C(F)(F)F)[nH]n(-c2nc3ccccc3s2)c1=O | 12 | 0 | 1 | -60* | -10
CCc1nn(CC(=O)Nc2ccc(N(CC)CC)cc2C)c(=O)c2cc3sccc3n12 | -8 | 0 | -1 | x | -12
Cc1ccccc1Nc1c(-c2ccco2)nc2c(C)cccn12 | 0 | 1 | 2 | x | 0
COc1cc([N+](=O)[O-])cc(/C=N/NC(=O)Cn2cncn2)c1O | 8 | -3 | 5 | -76* | -26
COc1ccc(Br)c2c1-c1nc(NC(=O)c3ccccc3F)sc1C2 | 22 | 2 | 1 | x | -12
CCc1n[nH]c(=S)n1/N=C/c1cc(OC)cc([N+](=O)[O-])c1O | -1 | 3 | 0 | -94* | -27
Cc1ccc(CN2C(=O)C3(c4ccccc42)N(c2cccc(C(F)(F)F)c2)C(=O)CS3(=O)=O)cc1 (stereo not drawn) | 3 | -1 | 4 | x | -2
CCCCn1c(N)c(S(=O)(=O)c2ccc(C)cc2)c2nc3ccccc3nc21 | -8 | -4 | 3 | 11 | 32*
Cc1nn(CCC(=O)NCc2cccc(Br)c2)c(=O)c2nn(-c3ccccc3)c(C)c12 | 10 | 0 | 6 | x | 0
CCc1ccc(/C=N/NC(=O)c2nnn(-c3nonc3N)c2C(C)C)cc1 | 42 | 22 | 142* | -28 | -13
COc1ccc(-c2ccc(OC)c([C@H]3[C@H]4C=CC[C@@H](C)[C@@H]4C(=O)N3Cc3ccccc3)c2)cc1 | 34 | 0 | 8 | -52* | -56
Cc1ccccc1CN1CCN(CC2CC3C=CC2C3)CC1 (stereo not drawn) | 9 | -5 | 1 | -66* | -17
COc1ccsc1C(=O)N1CCN(Cc2ccc3c(c2)OCO3)CC1 | -3 | -2 | 0 | -63* | -2
CC(C)C[C@H]1COc2cc(Br)ccc2S(=O)(=O)N1 | x | x | x | -28 | 3
CCc1noc(C)c1C(=O)N1CCN(S(=O)(=O)c2ccc(Br)cc2)CC1 | -72* | -7 | -3 | 6 | -16
Oc1c(Br)cc(Br)cc1CNc1ccc(F)cc1 | -39* | -5 | 3 | 6 | -5
COc1cc(NC(=O)C(CCSC)NS(=O)(=O)c2ccc3c(c2)oc(=O)n3C)cc(OC)c1 (stereo not drawn) | 0 | -1 | -1 | x | -15
CCOc1ccc(NC(=O)CNC(=O)c2ccc(OC)c(OC)c2)cc1 | 0 | 2 | 1 | -54* | -11
O=C(NCc1ccccc1CN1CCCC1)C1CCN(S(=O)(=O)c2ccc(F)c(F)c2)CC1 | -17 | -10 | 1 | 16 | 1
COc1ccc(NC(=O)CN2CCN(Cc3ccc4c(c3)OCO4)CC2)cc1OC | -10 | -3 | 2 | -73* | -10
Cc1c(C)n(Cc2ccc(F)cc2)c2ccc(C(=O)Nc3ccc(Cl)cc3)cc12 | 12 | -1 | 2 | x | 7
SMILES | D1 antagonist | D1 potentiator | D1 agonist | D3 antag | DRD3 agonist
COc1ccccc1N1CCN(c2ccc(N3C(=O)CCC3=O)cc2[N+](=O)[O-])CC1 | -44* | -6 | 14 | 0 | 20
Oc1ccc(CNc2cccc(F)c2F)c2cccnc12 | -16 | 5 | 5 | x | x
Cc1ccc(C(=O)Nc2nnc(-c3ccco3)o2)cc1 | 12 | -4 | 1 | -19 | -6
NC(=O)NC(Cc1ccccc1)C(=O)Nc1ccc(S(N)(=O)=O)cc1 (stereo not drawn) | -76* | -1 | 0 | 0 | 6
O=C(NCCCN1CCN(c2ccccc2F)CC1)c1ccc2nc(CCc3ccccc3)oc2c1 | -31* | -5 | 19 | x | 8
N#Cc1ccccc1Cn1c(=O)n(Cc2ccc(C(=O)NC3CCN(Cc4ccccc4)CC3)cc2)c(=O)c2ccccc21 | -2 | 0 | -1 | x | -10
CCCN(CCC)C(=O)CSc1nc2n[nH]c(C)c2c(=N)n1-c1ccc(OC)cc1 | -11 | -1 | 3 | 12 | 2
CC(=O)Nc1ccc(NC(=O)CCc2c(C)nc3c(c(C)nn3-c3ccc(C)cc3)c2C)cc1 | 13 | -3 | 3 | x | -12
O=C(CCCn1ccc2cc(S(=O)(=O)N3CCCC3)ccc21)NCc1ccc(Cl)cc1 | -12 | -2 | 6 | x | 0
CCCNC(=O)c1ccc(CN2CCc3ccccc3C2)cc1 | 10 | -2 | 1 | -15 | -30
CCC(=O)N1CCc2cc(Br)cc(S(=O)(=O)N3CCCC(C(=O)NCc4ccc(OC)cc4)C3)c21 (stereo not drawn) | -17 | 1 | -1 | x | 0
CCCCCNS(=O)(=O)c1cc2c3c(c1)CCC(=O)N3CCC2 | -30* | -10 | 15 | 6 | 8
Cc1cc(C)c(OCCCCNCc2ccccc2)c(Cl)c1 | 1 | -3 | 8 | -76* | -59
COc1ccc(NC(=O)Cn2c(=O)cnc3ccccc32)cc1S(=O)(=O)N1CCCCC1 | -48* | -4 | -2 | 2 | 1
Cc1ccccc1OCC(=O)N1CCC(c2nc3ccccc3s2)CC1 | 4 | 0 | -3 | x | 7
c1coc(CNc2ncnc3[nH]ncc23)c1 | -41* | -4 | 6 | -2 | -17
O=C(CCc1nc2ccccc2c(=O)[nH]1)Nc1ccc(F)cc1 | 17 | -3 | 1 | -54* | -3
CC(CN1CCCCC1)OC(=O)C1c2ccccc2Oc2ccccc21 (stereo not drawn) | 0 | -7 | 2 | -63* | -3
CN(C(=O)Cn1c(=O)n(CCC(=O)NCc2ccc3c(c2)OCO3)c(=O)c2sccc21)c1ccccc1 | 0 | 3 | -2 | x | 7
COc1ccccc1C(=O)Nc1ccc(S(=O)(=O)NC2=NCCCCC2)cc1 | -58* | -12 | 3 | 0 | -6
COc1ccc(-c2cn3nc(N4CCCC(C(=O)Nc5cccc(Cl)c5C)C4)sc3n2)cc1 (stereo not drawn) | 0 | -1 | 0 | x | -11
Cc1nn(-c2ccccc2)c2sc(C(=O)NCCN3CCOCC3)cc12 | 4 | -4 | 3 | -71* | 3
Cc1ccc(CNC(=O)c2ccc3c(c2)c(C)c(C)n3Cc2ccc(Cl)cc2)o1 | 10 | -7 | 2 | x | -6
